Source: PubChem BioAssay (NCATS)
Results filed as inconclusive are left out. Calls of active or inactive are those of the source. The call rests on the fitted dose curve; in most records, active means well fitted curve in the direction sought with a large enough effect; inconclusive means small, poorly fitted or top-dose-only effect, or another doubt; inactive means no such curve, though single readings can be large; an effect the other way counts as inactive or inconclusive.

Legend:
[1] = qHTS of pediatric cancer cell lines to identify multiple opportunities for drug repurposing: Primary screen for OHS-50 cells (AID 1347103);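 further: plate controls were DMSO neutral control for no effect and bortezomib positive control for full effect; nearly all actives have a fitted effect of over 40% in size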
Method in brief: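 Cells (500-1,000/well) rested 5 h, then received compounds for 48 h; metabolically active cells were measured by CellTiter-Glo luminescence. Final concentrations spanned up to 46 µM (MIPE, 11-point) or 0.59 nM-46 µM (NPC, 8-point) in primary screens, 11-point in follow-ups.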

[2] = qHTS of pediatric cancer cell lines to identify multiple opportunities for drug repurposing: Primary screen for RD cells (AID 1347104);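 further: plate controls were DMSO for no effect and bortezomib for full effect; nearly all actives have a fitted effect of over 55% in size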
Method in brief: (§1)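 Quantitative HTS format: each compound titrated (MIPE 11 points from 0.78 nM, NPC 8 points from 0.59 nM) onto cells plated 5 hours earlier. After 48 h at 37 degrees C, CellTiter-Glo luminescence was recorded.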

[3] = qHTS of pediatric cancer cell lines to identify multiple opportunities for drug repurposing: Primary screen for MG 63 (6-TG R) cells (AID 1347105); further: on the % scale 0 is the no-effect control and ±100 the full control effect; nearly all actives have a fitted effect of over 50% in size
Method in brief: as §1

[4] = qHTS of pediatric cancer cell lines to identify multiple opportunities for drug repurposing: Primary screen for control Hh wild type fibroblast cells (AID 1347106);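 further: series mostly up to about 46 µM; on the % scale 0 is the no-effect control and ±100 the full control effect; a drop in luminescence marks cytotoxicity and a rise apparent proliferation; nearly all actives have a fitted effect of over 55% in size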
Method in brief: (§2)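 Viability after 48 h compound treatment at 37C, 500-1,000 cells/well, read as ATP luminescence with CellTiter-Glo. Primary screens used 11-point (MIPE, 0.78 nM-46 µM) or 8-point (NPC, 0.59 nM-46 µM) final concentrations; follow-up screens used 11-point dilutions.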

[5] = qHTS of pediatric cancer cell lines to identify multiple opportunities for drug repurposing: Primary screen for Rh30 cells (AID 1347107); further: series mostly up to about 46 µM; on the % scale 0 is the no-effect control and ±100 the full control effect; nearly all actives have a fitted effect of over 75% in size
Method in brief: as §2

[6] = qHTS of pediatric cancer cell lines to identify multiple opportunities for drug repurposing: Primary screen for Rh41 cells (AID 1347108);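 further: series mostly up to about 46 µM; luminescence drop marks cytotoxic hits; nearly all actives have a fitted effect of over 70% in size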
Method in brief: as §1

[7] = qHTS of pediatric cancer cell lines to identify multiple opportunities for drug repurposing: Confirmatory screen for A673 cells (AID 1347110);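 further: cells exposed to compound for 48 h before the viability read; plate controls were DMSO neutral control for no effect and bortezomib positive control for full effect; nearly all actives have a fitted effect of over 65% in size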
Method in brief: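 A673 cells seeded at 500-1,000 cells/well, rested 5 h, then dosed; primary MIPE 11-point (0.78 nM to 46 µM), NPC (0.59 nM to 46 µM); confirmatory 11-point. CellTiter-Glo luminescence after 48 h.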

[8] = qHTS of pediatric cancer cell lines to identify multiple opportunities for drug repurposing: Confirmatory screen for BT-12 cells (AID 1347112); further: on the % scale 0 is the no-effect control and ±100 the full control effect; nearly all actives have a fitted effect of over 55% in size
Method in brief: as §2

[9] = qHTS of pediatric cancer cell lines to identify multiple opportunities for drug repurposing: Confirmatory screen for DAOY cells (AID 1347114); further: on the % scale 0 is the no-effect control and ±100 the full control effect; nearly all actives have a fitted effect of over 65% in size
Method in brief: (§3)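 Viability measured as metabolically active cells via CellTiter-Glo luminescence following 48 hours of compound exposure, 11-point dilutions in confirmatory testing. 500-1,000 cells/well plated 5 hours before dosing; controls were DMSO and 2.3 µM bortezomib.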

[10] = qHTS of pediatric cancer cell lines to identify multiple opportunities for drug repurposing: Confirmatory screen for NB-EBc1 cells (AID 1347115);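 further: cells exposed to compound for 48 h before the viability read; on the % scale 0 is the no-effect control and ±100 the full control effect; nearly all actives have a fitted effect of over 45% in size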
Method in brief: as §2

[11] = qHTS of pediatric cancer cell lines to identify multiple opportunities for drug repurposing: Confirmatory screen for SJ-GBM2 cells (AID 1347116);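 further: plate controls were DMSO for no effect and bortezomib for full effect; nearly all actives have a fitted effect of over 60% in size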
Method in brief: as §3

[12] = qHTS of pediatric cancer cell lines to identify multiple opportunities for drug repurposing: Confirmatory screen for control Hh wild type fibroblast cells (AID 1347121);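 further: plate controls were DMSO for no effect and bortezomib for full effect; nearly all actives have a fitted effect of over 70% in size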
Method in brief: as §2

[13] = qHTS of pediatric cancer cell lines to identify multiple opportunities for drug repurposing: Confirmatory screen for U-2 OS cells (AID 1347122);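 further: plate controls were DMSO for no effect and bortezomib for full effect; nearly all actives have a fitted effect of over 65% in size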
Method in brief: as §2

[14] = qHTS of pediatric cancer cell lines to identify multiple opportunities for drug repurposing: Confirmatory screen for Rh41 cells (AID 1347123);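 further: 48 h compound exposure; plate controls were DMSO for no effect and bortezomib for full effect; nearly all actives have a fitted effect of over 60% in size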
Method in brief: as §2

CC(C)(C)c1cc(C=O)cc(C(C)(C)C)c1O
inactive: Potency [1] | Potency [2] | Potency [3] | Potency [4] | Potency [5] | Potency [6]

CCCCCC[C@@H](CCC)C(=O)O
inactive: Potency [1] | Potency [2] | Potency [3] | Potency [4] | Potency [5] | Potency [6]

O=C1c2ccccc2CCc2ccccc21
inactive: Potency [1] | Potency [2] | Potency [3] | Potency [4] | Potency [5] | Potency [6]

COC(=O)/C=C(/C)N
inactive: Potency [1] | Potency [2] | Potency [3] | Potency [4] | Potency [5] | Potency [6]

COc1ccccc1OCC1CNC(=O)O1 (stereo unspecified)
inactive: Potency [1] | Potency [2] | Potency [3] | Potency [4] | Potency [5] | Potency [6]

Nc1c[n+](N2CCOCC2)no1
inactive: Potency [1] | Potency [2] | Potency [3] | Potency [4] | Potency [5] | Potency [6]

Cc1c(N)cccc1C(F)(F)F
inactive: Potency [1] | Potency [2] | Potency [3] | Potency [4] | Potency [5] | Potency [6]

CC(C)(C)NCC(O)COc1ccccc1OCC1CCCO1 (stereo unspecified)
inactive: Potency [1] | Potency [2] | Potency [3] | Potency [4] | Potency [5] | Potency [6]

CC(C)C[C@H](NC(=O)CNC(=O)[C@H](Cc1ccc(O)cc1)NC(=O)[C@H](CO)NC(=O)[C@H](Cc1c[nH]c2ccccc12)NC(=O)[C@H](Cc1cnc[nH]1)NC(=O)[C@@H]1CCC(=O)N1)C(=O)N[C@@H](CCCN=C(N)N)C(=O)N1CCC[C@H]1C(=O)NCC(N)=O (stereo in doubt)
inactive: Potency [1] | Potency [2] | Potency [3] | Potency [4] | Potency [5] | Potency [6]

CC(=O)Nc1ccc(S(=O)(=O)Nc2cc(C)on2)cc1
inactive: Potency [1] | Potency [2] | Potency [3] | Potency [4] | Potency [5] | Potency [6]

OCCCc1ccccc1
inactive: Potency [1] | Potency [2] | Potency [3] | Potency [4] | Potency [5] | Potency [6]

O=C(O)[C@@H](O)[C@H](O)[C@H](O)[C@@H](O)C(=O)O
inactive: Potency [1] | Potency [2] | Potency [3] | Potency [4] | Potency [5] | Potency [6]

C/C(=N\O)[C@@H](C)NCC(C)(C)CN[C@H](C)/C(C)=N/O
inactive: Potency [1] | Potency [2] | Potency [3] | Potency [4] | Potency [5] | Potency [6]

CO/N=C(/C(=O)N[C@@H]1C(=O)N2C(C(=O)O)=C(Cn3nnc(C)n3)CS[C@H]12)c1csc(N)n1
inactive: Potency [1] | Potency [2] | Potency [3] | Potency [4] | Potency [5] | Potency [6]

NCC[C@H](O)C(=O)N[C@@H]1C[C@H](N)[C@@H](O[C@H]2O[C@H](CN)[C@@H](O)[C@H](O)[C@@H]2O)[C@H](O)[C@@H]1O[C@H]1O[C@H](CO)[C@@H](O)[C@H](N)[C@@H]1O
inactive: activity change, negative = cytotoxic [1] 17.5% [at 0.73 µM] | activity change, negative = cytotoxic [2] 8.3% [at 0.597 µM] | activity change, negative = cytotoxic [3] -9.26% [at 0.597 µM] | activity change, negative = cytotoxic [4] -6.47% [at 0.597 µM] | activity change, negative = cytotoxic [5] 20.7% [at 0.597 µM] | activity change, negative = cytotoxic [6] 34.1% [at 0.597 µM]

CCOC(=O)C(=O)CCCCCCl
inactive: Potency [1] | Potency [2] | Potency [3] | Potency [4] | Potency [5] | Potency [6]

CCO[C@H](Cc1ccc(OCCc2ccc(OS(C)(=O)=O)cc2)cc1)C(=O)O
inactive: Potency [1] | Potency [2] | Potency [3] | Potency [4] | Potency [5] | Potency [6]

CCOC(=O)Oc1ccc(CCNC(=O)[C@H](CCSC)NC(C)=O)cc1OC(=O)OCC
inactive: Potency [1] | Potency [2] | Potency [3] | Potency [4] | Potency [5] | Potency [6]

CCN(CC)CC(=O)Oc1ccc(NC(C)=O)cc1
inactive: Potency [1] | Potency [2] | Potency [3] | Potency [4] | Potency [5] | Potency [6]

COc1ccc(OC(=O)N(CC(=O)O)Cc2ccc(OCCc3nc(-c4ccccc4)oc3C)cc2)cc1
inactive: Potency [1] | Potency [2] | Potency [3] | Potency [4] | Potency [5] | Potency [6]

Cc1ccc2c(Cl)cc(Cl)c(O)c2n1
inactive: Potency [1] | Potency [2] | Potency [3] | Potency [4] | Potency [5] | Potency [6]

O=C(OCC(COC(=O)c1cccnc1)(COC(=O)c1cccnc1)COC(=O)c1cccnc1)c1cccnc1
inactive: Potency [1] | Potency [2] | Potency [3] | Potency [4] | Potency [5] | Potency [6]

Cc1ccc(O)cc1
inactive: Potency [1] | Potency [2] | Potency [3] | Potency [4] | Potency [5] | Potency [6]

CCCCC(CC)COC(=O)c1ccccc1C(=O)O (stereo unspecified)
inactive: Potency [1] | Potency [2] | Potency [3] | Potency [4] | Potency [5] | Potency [6]

O=C(OCC1(COC(=O)c2cccnc2)CCCC(COC(=O)c2cccnc2)(COC(=O)c2cccnc2)C1O)c1cccnc1
inactive: Potency [1] | Potency [2] | Potency [3] | Potency [4] | Potency [5] | Potency [6]

O=C1CC2(CCCC2)CC(=O)N1CCNCC1COc2ccccc2O1 (stereo unspecified)
inactive: Potency [1] | Potency [2] | Potency [3] | Potency [4] | Potency [5] | Potency [6]

C[C@H]1C[C@@H]2[C@H]([C@@H](O)C[C@@]3(C)[C@H]2CC[C@]3(O)C(=O)CO)[C@@]2(C)C=CC(=O)C=C12
inactive: Potency [1] | Potency [2] | Potency [3] | Potency [4] | Potency [5] | Potency [6] | Potency [7] | Potency [8] | Potency [9] | Potency [10] | Potency [11] | Potency [12] | Potency [13] | Potency [14]

CSc1ccc(/C=C2/C(C)=C(CC(=O)O)c3cc(F)ccc32)cc1
inactive: Potency [1] | Potency [2] | Potency [3] | Potency [4] | Potency [5] | Potency [6]

CC(=O)N(CC(O)CO)c1c(I)c(C(=O)NCCO)c(I)c(C(=O)NCC(O)CO)c1I (stereo unspecified)
inactive: Potency [1] | Potency [2] | Potency [3] | Potency [4] | Potency [6]

O=C(CCOCCOCCOCCOCCC(=O)Nc1c(I)cc(I)c(C(=O)O)c1I)Nc1c(I)cc(I)c(C(=O)O)c1I
inactive: Potency [1] | Potency [2] | Potency [3] | Potency [4] | Potency [6]
